According to PubChem BioAssay (Tox21):
Results filed as inconclusive are left out. The source made the active and inactive calls. Unless noted, calls come from the whole dose curve; as a rule, active = well fitted curve in the direction sought with a large enough effect in the repeat runs; inconclusive = weak or mixed curves; inactive = no such curve, though single readings can be large; an effect the other way counts as inactive or inconclusive.

Key:
[1] = qHTS assay to identify small molecule antagonists of the estrogen related receptor (ERR) signaling pathway from Tox21 library - cell viability counter screen (AID 1224834); note: nearly all actives have a fitted effect of over 30% in size
How it was run: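 Fluorescence from CellTiter-Fluor gives the viability read-out, taken 30 min after reagent addition. Before that, ERR cells seeded 6 h earlier were incubated with compounds for 17.5 h at 37 C.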

[2] = molecular target: Luciferin 4-monooxygenase (Photinus pyralis) (UniProt P08659); test: qHTS assay to identify small molecule inhibitors of firefly luciferase (AID 1224835); note: nearly all actives have a fitted effect of over 25% in size
How it was run: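 Inhibition of purified Photinus luciferase is measured by luminescence. Substrate levels (D-luciferin, ATP) sit at their KM values. Each compound is tested in a concentration series.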

[3] = qHTS assay to identify small molecule agonists of the constitutive androstane receptor (CAR) signaling pathway - cell viability counter screen (AID 1224836); note: nearly all actives have a fitted effect of over 45% in size
How it was run: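 HepG2 cells stably carrying hCAR and a CYP2B6-2.2kb reporter were plated 4 h, then given compounds at 15 concentrations plus PK11195 (final 0.75 uM). After 23 h at 37 C, viability was read by CellTiter-Fluor fluorescence.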

[4] = qHTS assay to identify small molecule antagonists of the constitutive androstane receptor (CAR) signaling pathway - cell viability counter screen (AID 1224837); note: nearly all actives have a fitted effect of over 45% in size
How it was run: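 HepG2-CYP2B6-hCAR cells, 2500/well, 4 hr pre-incubation; compound titration, 15 conc.; CITCO 50 nM final; 23 hr, 37 C/5% CO2; CellTiter-Fluor, fluorescence intensity.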

[5] = qHTS assay to identify small molecule antagonists of the estrogen related receptor signaling pathway with the pleiotropic PPARgamma coactivator (PGC) from Tox21 10K library - cell viability counter screen (AID 1224840; active = well fitted cell-killing curve with a large enough effect in the repeat runs, not every such curve was filed as active; note: nearly all actives have a fitted effect of over 40% in size)
How it was run: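 PGC/ERR cells, 2,000/well; 6 h pre-incubation 37 C/5% CO2; cpd in DMSO via pin tool; 17.5 h 37 C; CellTiter-Fluor, 30 min; fluorescence.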

[6] = qHTS assay to identify small molecule antagonists of the estrogen related receptor signaling pathway with the pleiotropic PPARgamma coactivator (PGC) from Tox21 10K library (AID 1224841; call rule not given here; note: actives are mostly falling curves and most rising ones were filed inactive; nearly all actives have a fitted effect of over 50% in size)
How it was run: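 PGC/ERR cell line, 2,000 cells/well; 6 h pre-incubation 37 C/5% CO2; compounds (DMSO) pinned in; 18 h, 37 C; One-Glo, 30 min RT; luminescence.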

[7] = qHTS assay to identify small molecule agonists of the estrogen related receptor signaling pathway with the pleiotropic PPARgamma coactivator (PGC) from Tox21 10K library (AID 1224842); note: nearly all actives have a fitted effect of over 15% in size
How it was run: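 Luminescence from One-Glo (30 min, room temperature) measured after PGC/ERR cells had 18 h at 37 C with pinned compound (23 nL in DMSO). Cells had been seeded at 2,000 per well and pre-incubated 6 h.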

[8] = molecular target: Thyrotropin receptor (Homo sapiens) (UniProt P16473); test: qHTS assay to identify small molecule agonists of the thyroid stimulating hormone receptor (TSHR) signaling pathway (AID 1224843; calls by dose curve; note: nearly all actives have a fitted effect of over 45% in size)
How it was run: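 Screening of the Tox21 10K collection used HEK293 cells engineered with TSHR at 800 cells per well. After a 30-min room-temperature compound exposure, HTRF cAMP reagents were added and fluorescence recorded 1 h later.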

[9] = qHTS assay to identify small molecule agonists of the hypoxia (HIF-1) signaling pathway - cell viability counter screen (AID 1224844; calls by dose curve; note: nearly all actives have a fitted effect of over 50% in size)
How it was run: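 ME-180 HRE-bla cells, 2,000/well, 0.5% dialyzed FBS; 5 hr settle, 17 hr compound at 37C/5% CO2; CCF4-AM reporter read first, then CellTiter-Glo luminescence after 30 min RT.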

[10] = qHTS assay to identify small molecule agonists of H2AX (AID 1224845; active = well fitted activation curve with a large enough effect in the signal ratio in the repeat runs, not every such curve was filed as active; the % refers to the signal ratio)
How it was run: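 Phospho-H2AX Ser139 measured by HTRF (ex 320 nm; em 665 and 620 nm) after 24 hr antibody incubation. Compounds, 15 concentrations, 0.76% DMSO, were applied to CHO-K1 cells for 3hr at 37C before lysis.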

[11] = qHTS assay to identify small molecule agonists of the hypoxia (HIF-1) signaling pathway (AID 1224846; active = well fitted activation curve with a large enough effect in the signal ratio in the repeat runs, not every such curve was filed as active; the % refers to the signal ratio)
How it was run: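 Cell line: CellSensor HRE-bla ME-180; 2,000 cells/well; 0.5% dialyzed FBS; 5 h preincubation; DMSO compound pin transfer; 17 h, 37C, 5% CO2; CCF4-AM added; bla FRET signal scored for activation.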

[12] = qHTS assay to identify small molecule antagonists of the estrogen related receptor (ERR) signaling pathway from Tox21 library (AID 1224848); note: nearly all actives have a fitted effect of over 50% in size
How it was run: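 Antagonist-mode screen of the Tox21 10K library in an NTP-provided ERR reporter cell line; 18 h compound exposure at 37 C, luminescence measured with ONE-Glo.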

[13] = qHTS assay to identify small molecule agonists of the estrogen related receptor (ERR) signaling pathway from Tox21 library (AID 1224849; calls by dose curve; note: nearly all actives have a fitted effect of over 15% in size); conditions: ERR reporter cell line, ONE-Glo luciferase, 18 h; at 92.4 µM (top of the series) unless noted
How it was run: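 ERR cells, 6 h pre-incubation 37 C/5% CO2; cpd in DMSO pinned; 18 h 37 C; ONE-Glo added, 30 min RT; luminescence read. Agonist mode, qHTS.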

[14] = qHTS RealTime-Glo MT Cell Viability Assay in HepG2 cells - 24 hour (AID 1224867); note: nearly all actives have a fitted effect of over 50% in size
How it was run: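 Luminescence read-out: viable HepG2 cells reduce a prosubstrate to a NanoLuc substrate, giving a signal proportional to live cell number. Reads taken at 0, 8, 16, 24, 32 and 40 h of compound exposure at 37 C.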

[15] = qHTS RealTime-Glo MT Cell Viability Assay in HEK293 cells - 32 hour (AID 1224868)
How it was run: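 Nonlytic real-time viability readout: viable cells convert prosubstrate to NanoLuc substrate, giving luminescence proportional to live cell number. HEK293, 600 cells/well, compound added after 5 h, continuous culture at 37 C.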

[16] = A CellTox Green Cytotoxicity Assay to monitor cytotoxicity in HEK293 cells - 0 hour (AID 1224869); note: nearly all actives have a fitted effect of over 50% in size
How it was run: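 Nonlytic real-time cytotoxicity: HEK293 + CellTox Green reagent plated, 5 h preincubation, pintool compound addition (23 nL in DMSO), 37 C for 40 h, fluorescence measured at successive time points.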

[17] = qHTS assay to identify small molecule agonists of H2AX - cell viability counter screen (AID 1224847; calls by dose curve; note: top concentration of the series differs between compounds; nearly all actives have a fitted effect of over 30% in size)
How it was run: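 Wild-type CHO-K1 cells (10% FBS medium) were plated overnight at 37C, exposed to compounds at 15 concentrations for 3 hr at 37C (0.76% DMSO final), and viability was read as CellTiter-Glo luminescence after 30 min at room temperature.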

[18] = molecular target: Nuclear receptor subfamily 1 group I member 3 (Homo sapiens) (UniProt Q14994); test: qHTS assay to identify small molecule antagonists of the constitutive androstane receptor (CAR) signaling pathway (AID 1224838); note: nearly all actives have a fitted effect of over 40% in size
How it was run: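 HepG2-CYP2B6-hCAR cells; 4 h pre-incubation; cpd (15 conc) + CITCO 50 nM final; 24 h, 37 C/5% CO2; ONE-Glo, luminescence.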

[19] = molecular target: Nuclear receptor subfamily 1 group I member 3 (Homo sapiens) (UniProt Q14994); test: qHTS assay to identify small molecule agonists of the constitutive androstane receptor (CAR) signaling pathway (AID 1224839);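 note: HepG2 cells stably carrying human CAR and a CYP2B6 luciferase reporter; nearly all actives have a fitted effect of over 15% in size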
How it was run: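 HepG2 cells stably expressing hCAR and a CYP2B6-2.2kb luciferase reporter were treated with compounds at 15 concentrations plus 0.75 uM PK11195 (final) for 24 h at 37 C; luminescence was read after ONE-Glo addition.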
% is set by controls: 0 for no effect and ±100 for the full control effect.

Sequence of Thyrotropin receptor (Homo sapiens) (P16473 whole entry, looked up): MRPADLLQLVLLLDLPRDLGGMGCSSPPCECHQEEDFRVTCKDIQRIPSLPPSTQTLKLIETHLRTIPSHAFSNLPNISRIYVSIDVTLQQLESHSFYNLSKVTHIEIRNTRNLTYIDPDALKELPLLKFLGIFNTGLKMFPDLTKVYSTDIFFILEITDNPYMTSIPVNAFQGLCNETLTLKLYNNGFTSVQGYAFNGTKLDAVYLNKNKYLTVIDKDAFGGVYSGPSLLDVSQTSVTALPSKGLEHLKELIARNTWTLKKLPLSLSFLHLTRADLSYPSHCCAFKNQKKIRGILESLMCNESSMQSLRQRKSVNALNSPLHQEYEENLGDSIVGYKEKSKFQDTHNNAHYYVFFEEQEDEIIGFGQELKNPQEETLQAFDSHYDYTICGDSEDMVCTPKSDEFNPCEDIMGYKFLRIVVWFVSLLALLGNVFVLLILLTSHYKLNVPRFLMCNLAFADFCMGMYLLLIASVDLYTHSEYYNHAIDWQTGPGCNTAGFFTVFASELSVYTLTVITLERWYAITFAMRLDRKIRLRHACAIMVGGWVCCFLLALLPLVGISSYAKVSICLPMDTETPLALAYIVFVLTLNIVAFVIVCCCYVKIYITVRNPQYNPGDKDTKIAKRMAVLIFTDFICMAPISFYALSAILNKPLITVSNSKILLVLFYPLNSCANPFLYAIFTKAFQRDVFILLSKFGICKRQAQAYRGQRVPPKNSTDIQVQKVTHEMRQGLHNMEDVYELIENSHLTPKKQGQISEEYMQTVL
Sequence of Nuclear receptor subfamily 1 group I member 3 (Homo sapiens) (Q14994 whole entry, looked up): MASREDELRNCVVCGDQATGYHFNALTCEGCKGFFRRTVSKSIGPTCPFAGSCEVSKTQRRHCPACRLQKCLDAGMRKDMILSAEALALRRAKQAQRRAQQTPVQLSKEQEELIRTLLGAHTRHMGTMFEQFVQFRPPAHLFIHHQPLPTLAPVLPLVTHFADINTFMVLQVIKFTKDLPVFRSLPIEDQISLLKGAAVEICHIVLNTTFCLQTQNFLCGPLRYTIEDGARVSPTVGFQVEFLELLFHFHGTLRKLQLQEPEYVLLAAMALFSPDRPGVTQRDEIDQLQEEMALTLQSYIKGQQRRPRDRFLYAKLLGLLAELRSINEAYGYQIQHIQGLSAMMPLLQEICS
Sequence of Luciferin 4-monooxygenase (Photinus pyralis) (P08659 whole entry, looked up): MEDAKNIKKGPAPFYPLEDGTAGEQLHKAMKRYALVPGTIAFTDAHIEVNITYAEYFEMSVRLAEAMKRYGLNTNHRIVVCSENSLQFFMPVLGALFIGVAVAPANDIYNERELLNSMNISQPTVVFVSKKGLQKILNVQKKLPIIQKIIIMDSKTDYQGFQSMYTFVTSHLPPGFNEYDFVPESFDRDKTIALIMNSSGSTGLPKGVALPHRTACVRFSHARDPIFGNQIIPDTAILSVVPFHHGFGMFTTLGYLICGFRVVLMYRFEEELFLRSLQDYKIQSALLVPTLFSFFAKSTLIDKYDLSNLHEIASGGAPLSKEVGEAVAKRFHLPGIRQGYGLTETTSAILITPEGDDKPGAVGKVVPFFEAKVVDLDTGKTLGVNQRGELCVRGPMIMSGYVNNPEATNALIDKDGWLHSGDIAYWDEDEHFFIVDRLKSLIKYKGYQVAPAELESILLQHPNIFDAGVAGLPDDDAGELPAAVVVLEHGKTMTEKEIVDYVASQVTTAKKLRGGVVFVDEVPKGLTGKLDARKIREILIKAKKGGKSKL

CCOC(=O)N(C)N=O
inactive: Potency [1] | Potency [2] | Potency [3] | Potency [4] | Potency [5] | Potency [6] | Potency [7] | Potency [8] | Potency [9] | outcome [10] | outcome [11] | Potency [12] | activity change, positive = activation [13] -2.98% | Potency [14] | Potency [15] | outcome [16]

CNC(=O)Oc1cc(C)c(N(C)C)c(C)c1
inactive: Potency [1] | Potency [2] | Potency [3] | Potency [4] | Potency [5] | Potency [6] | Potency [7] | Potency [9] | outcome [10] | outcome [11] | Potency [17] | Potency [12] | activity change, positive = activation [13] 4.59% | Potency [14] | Potency [15] | outcome [16]

CCOC(=O)C(Cl)Cc1cc(-n2nc(C)n(C(F)F)c2=O)c(F)cc1Cl (stereo not given)
inactive: Potency [1] | Potency [2] | Potency [3] | Potency [4] | Potency [18] | Potency [5] | Potency [9] | outcome [10] | Potency [17] | Potency [14] | outcome [16]

CC(=O)CN(CC(C)=O)N=O
inactive: Potency [1] | Potency [2] | Potency [3] | Potency [4] | Potency [5] | Potency [6] | Potency [7] | Potency [8] | Potency [9] | outcome [10] | outcome [11] | Potency [12] | activity change, positive = activation [13] -3.56% | Potency [14] | Potency [15] | outcome [16]

CNC(=O)Oc1ccccc1C(C)C
inactive: Potency [1] | Potency [2] | Potency [3] | Potency [4] | Potency [18] | Potency [5] | Potency [6] | Potency [7] | Potency [8] | Potency [9] | outcome [10] | Potency [17] | Potency [12] | activity change, positive = activation [13] 1.9% | Potency [14] | Potency [15] | outcome [16]

COP(=O)(OC)O/C(C)=C/C(=O)N(C)C
inactive: Potency [1] | Potency [2] | Potency [3] | Potency [4] | Potency [5] | Potency [6] | Potency [7] | Potency [8] | Potency [9] | outcome [10] | outcome [11] | Potency [17] | Potency [12] | activity change, positive = activation [13] -0.44% | Potency [14] | Potency [15] | outcome [16]

Brc1c(Br)c(Br)c(Br)c(Br)c1Br
inactive: viability change, negative = cytotoxic [1] 3.18% [at 8.39 µM] | activity change, negative = inhibition [2] -3.44% [at 10.5 µM] | viability change, negative = cytotoxic [3] 3.28% [at 8.39 µM] | activity change, negative = cytotoxicity [4] -3.15% [at 8.39 µM] | activity, negative = inhibition [18] -5.81% [at 8.39 µM] | activation [19] -2.38% [at 8.39 µM] | viability change, negative = cytotoxic [5] -4.4% [at 8.39 µM] | activation [8] 1.42% [at 8.39 µM] | activity change, negative = cytotoxicity [9] -35.3% [at 6.97 µM] | activation [11] -0.641% [at 7.01 µM] | activity change, negative = cytotoxicity [14] -11.6% [at 6.97 µM] | cytotoxicity [16] 20.1% [at 6.97 µM]

O=S1(=O)OCCO1
inactive: Potency [1] | Potency [2] | Potency [4] | Potency [18] | Potency [19] | Potency [5] | Potency [6] | Potency [7] | Potency [8] | Potency [9] | outcome [10] | Potency [17] | Potency [12] | activity change, positive = activation [13] 5.54% | Potency [14] | Potency [15] | outcome [16]

CCNc1nc(NCC)nc(SC)n1
inactive: Potency [1] | Potency [2] | Potency [4] | Potency [18] | Potency [19] | Potency [5] | Potency [8] | Potency [9] | outcome [10] | outcome [11] | Potency [17] | Potency [14] | Potency [15] | outcome [16]

CCOc1cc(OP(=S)(OC)OC)nc(CC)n1
inactive: Potency [1] | Potency [2] | Potency [3] | Potency [4] | Potency [5] | Potency [8] | Potency [9] | outcome [10] | Potency [17] | Potency [14] | outcome [16]

COC(=O)c1ccccc1CS(=O)(=O)NC(=O)Nc1nc(OC)cc(OC)n1
inactive: Potency [1] | Potency [2] | Potency [4] | Potency [18] | Potency [19] | Potency [5] | Potency [6] | Potency [7] | Potency [8] | Potency [9] | outcome [10] | outcome [11] | Potency [17] | Potency [12] | activity change, positive = activation [13] -0.138% | Potency [14] | Potency [15] | outcome [16]
